From PubChem BioAssay (NCATS)
Results filed as inconclusive are left out. A call without a number means that no potency is given here. The source made the active and inactive calls. Calls follow the shape of the dose curve; as a rule, active = well fitted inhibition curve with a large enough effect; inconclusive = small, poorly fitted or top-dose-only effect; inactive = flat fitted curve, though single readings scatter.

Assays:
Assay in all cases: qHTS profiling for inhibitors of Plasmodium falciparum proliferation (AID 504749); also: nearly all actives have a fitted effect of over 60% in size
Conditions in all cases: P. falciparum in erythrocytes, SYBR Green DNA, 72 h; series mostly up to 28.7 µM
3D7 = system: 3D7
Method in brief: (§1)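 Each compound contacts P. falciparum-infected red blood cells for 72 h at 37 C; lysis buffer (Tris, EDTA, saponin, Triton X, SYBR Green I) is added and fluorescence measured next morning; values normalized to controls.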

7G8 = system: 7G8
Method in brief: as §1

AA1029 = system: AA1029
Method in brief: as §1

AS120 = system: AS120
Method in brief: as §1

ATS189 = system: ATS189
Method in brief: as §1

ATS95 = system: ATS95
Method in brief: as §1

C2A = system: C2A
Method in brief: as §1

CP185 = system: CP185
Method in brief: as §1

CP191 = system: CP191
Method in brief: as §1

CP192 = system: CP192
Method in brief: as §1
Potency is read from the fitted curve at half-maximal effect.

Compound	Potency (3D7)	Potency (7G8)	Potency (AA1029)	Potency (AS120)	Potency (ATS189)	Potency (ATS95)	Potency (C2A)	Potency (CP185)	Potency (CP191)	Potency (CP192)
COc1ccc2c(c1)OC(C)(C)C(c1ccccc1)C2c1ccc(OCCN2CCCC2)cc1 (configuration not stated)	3.16 µM (active)	2.82 µM (active)	3.55 µM (active)	3.16 µM (active)	3.55 µM (active)	5.01 µM (active)	4.47 µM (active)	3.98 µM (active)	2.51 µM (active)	10.7 µM (active)
c1ccc2c(c1)Sc1ccccc1N2CCN1CCCC1	11.2 µM (active)	7.08 µM (active)	7.94 µM (active)	7.08 µM (active)	8.91 µM (active)	8.91 µM (active)	–	10 µM (active)	–	–
CC(C)c1ncc([N+](=O)[O-])n1C	inactive	inactive	inactive	inactive	inactive	inactive	inactive	inactive	inactive	inactive
CN(Cc1ccccc1)Cc1ccccc1	inactive	inactive	inactive	inactive	inactive	inactive	inactive	inactive	inactive	inactive
COc1ccc(/C=C/C(=O)O)cc1	inactive	inactive	inactive	inactive	inactive	–	inactive	inactive	inactive	inactive
OC[C@H]1O[C@@](CO)(O[C@H]2O[C@H](CO)[C@@H](O)[C@H](O)[C@H]2O)[C@@H](O)[C@@H]1O	inactive	inactive	inactive	inactive	inactive	inactive	inactive	inactive	inactive	inactive
CO	inactive	inactive	inactive	inactive	inactive	inactive	inactive	inactive	inactive	inactive
CCCCCCCCCCCCOCCCN	inactive	inactive	inactive	inactive	inactive	inactive	inactive	inactive	inactive	inactive
C[Si](C)(C)O[Si](C)(C)C	inactive	inactive	inactive	inactive	inactive	inactive	inactive	inactive	inactive	inactive
S=C1SCN(Cc2ccccc2)CN1Cc1ccccc1	inactive	inactive	inactive	inactive	inactive	inactive	inactive	inactive	inactive	inactive
CCC(C(=O)NC(N)=O)c1ccccc1 (configuration not stated)	inactive	inactive	inactive	inactive	inactive	inactive	inactive	inactive	inactive	inactive
CC1CCCCN1CCCOC(=O)c1ccccc1 (configuration not stated)	inactive	inactive	inactive	inactive	inactive	inactive	inactive	inactive	inactive	inactive
Nc1nc(=O)n([C@@H]2CS[C@H](CO)O2)cc1F	inactive	inactive	inactive	inactive	inactive	inactive	inactive	inactive	inactive	inactive
CCCCC	inactive	inactive	inactive	inactive	inactive	inactive	inactive	inactive	inactive	inactive
O=C(O)c1ccc(OCCn2ccnc2)cc1	inactive	inactive	inactive	inactive	inactive	inactive	inactive	inactive	inactive	inactive
O=P(O)(O)CP(=O)(O)O	inactive	inactive	inactive	inactive	inactive	inactive	inactive	–	–	inactive
C[C@]12CC[C@@H]3c4ccc(OC(=O)c5ccccc5)cc4CC[C@H]3[C@@H]1CC[C@@H]2O	6.31 µM (active)	11.2 µM (active)	inactive	inactive	inactive	inactive	inactive	inactive	inactive	inactive

Compound	Potency (3D7)	Potency (7G8)	Potency (AA1029)	Potency (AS120)	Potency (ATS189)	Potency (ATS95)	Potency (C2A)	Potency (CP185)	Potency (CP191)	Potency (CP192)
CCN(CC)CCOc1ccccc1OC	inactive	inactive	inactive	inactive	inactive	inactive	inactive	inactive	inactive	inactive
OCC1(CO)COC(C(Cl)(Cl)Cl)OC1	inactive	inactive	inactive	inactive	inactive	inactive	inactive	inactive	inactive	inactive
O=C1c2ccccc2C(=O)C1c1ccc(F)cc1	inactive	inactive	inactive	inactive	inactive	inactive	inactive	inactive	inactive	inactive
C=CCN1CCCC1CNC(=O)c1cc(S(N)(=O)=O)cc(OC)c1OC (configuration not stated)	inactive	inactive	inactive	inactive	inactive	inactive	inactive	inactive	inactive	inactive
O=C(OCc1ccccc1)c1cccnc1	inactive	inactive	inactive	inactive	inactive	inactive	inactive	inactive	–	inactive
O=P(O)(O)OP(=O)(O)OP(=O)(O)O	inactive	inactive	inactive	inactive	inactive	inactive	inactive	inactive	inactive	inactive
O=C1N=C2SCCN2C(=O)C1Cc1ccc(Cl)cc1 (configuration not stated)	inactive	inactive	inactive	inactive	inactive	inactive	inactive	inactive	inactive	inactive
CC12CCC(C1)C(C)(C)C2=O (configuration not stated)	inactive	inactive	inactive	inactive	inactive	inactive	inactive	inactive	inactive	inactive
O=C(O)COc1ccc(CCNS(=O)(=O)c2ccccc2)s1	inactive	inactive	inactive	inactive	inactive	inactive	inactive	inactive	inactive	inactive
NCCN	inactive	inactive	inactive	inactive	inactive	inactive	inactive	inactive	inactive	inactive
O=C(OC1C[C@@H]2CC3C[C@H](C1)N2CC3=O)c1c[nH]c2ccccc12 (some centres not stated)	inactive	11.2 µM (active)	inactive	inactive	inactive	inactive	inactive	inactive	inactive	inactive
CC(C)C1=CC2=CC[C@@H]3[C@](C)(CCC[C@@]3(C)C(=O)O)[C@H]2CC1	inactive	–	inactive	inactive	inactive	inactive	inactive	inactive	inactive	–
COC(=O)c1ccccc1O	inactive	–	inactive	inactive	inactive	inactive	inactive	inactive	inactive	inactive
O=C(O)CCC/C=C\C[C@@H]1[C@@H](/C=C/[C@@H](O)COc2cccc(C(F)(F)F)c2)[C@H](O)C[C@@H]1O	inactive	–	inactive	inactive	inactive	inactive	inactive	inactive	inactive	–
CNC(=O)[C@H](Cc1c[nH]c2ccccc12)NC(=O)[C@@H](CC(=O)NO)CC(C)C	10 µM (active)	11.2 µM (active)	inactive	–	inactive	–	–	–	–	–
CCOC(=O)Cc1ccc(-c2ccccc2)cc1	inactive	inactive	–	inactive	inactive	inactive	inactive	inactive	–	–
Cn1c(=O)c2c(ncn2CCOC(=O)C(C)(C)Oc2ccc(Cl)cc2)n(C)c1=O	inactive	inactive	–	–	–	–	–	–	–	inactive
